Source: the supplement of paper PMC11732987, “Enantioselective OTUD7B fragment discovery through chemoproteomics screening and high-throughput optimisation” (Communications Chemistry, 2025)
Values without a mark were called inactive.

How the values were obtained:
Experiment in all cases: log2 ratio of Biotin-Ahx-Ub-VS probe labelling (fragment/DMSO); higher = less target engagement (more negative = stronger competition), active = hit call of the paper (q ≤ 0.05, log2 ratio ≤ -1)
Settings in all cases: compound concentration: 200 uM; treatment time: 3 h
[1] = target: T1, ALG13 (UniProt Q9NP73)
T1 sequence (whole entry): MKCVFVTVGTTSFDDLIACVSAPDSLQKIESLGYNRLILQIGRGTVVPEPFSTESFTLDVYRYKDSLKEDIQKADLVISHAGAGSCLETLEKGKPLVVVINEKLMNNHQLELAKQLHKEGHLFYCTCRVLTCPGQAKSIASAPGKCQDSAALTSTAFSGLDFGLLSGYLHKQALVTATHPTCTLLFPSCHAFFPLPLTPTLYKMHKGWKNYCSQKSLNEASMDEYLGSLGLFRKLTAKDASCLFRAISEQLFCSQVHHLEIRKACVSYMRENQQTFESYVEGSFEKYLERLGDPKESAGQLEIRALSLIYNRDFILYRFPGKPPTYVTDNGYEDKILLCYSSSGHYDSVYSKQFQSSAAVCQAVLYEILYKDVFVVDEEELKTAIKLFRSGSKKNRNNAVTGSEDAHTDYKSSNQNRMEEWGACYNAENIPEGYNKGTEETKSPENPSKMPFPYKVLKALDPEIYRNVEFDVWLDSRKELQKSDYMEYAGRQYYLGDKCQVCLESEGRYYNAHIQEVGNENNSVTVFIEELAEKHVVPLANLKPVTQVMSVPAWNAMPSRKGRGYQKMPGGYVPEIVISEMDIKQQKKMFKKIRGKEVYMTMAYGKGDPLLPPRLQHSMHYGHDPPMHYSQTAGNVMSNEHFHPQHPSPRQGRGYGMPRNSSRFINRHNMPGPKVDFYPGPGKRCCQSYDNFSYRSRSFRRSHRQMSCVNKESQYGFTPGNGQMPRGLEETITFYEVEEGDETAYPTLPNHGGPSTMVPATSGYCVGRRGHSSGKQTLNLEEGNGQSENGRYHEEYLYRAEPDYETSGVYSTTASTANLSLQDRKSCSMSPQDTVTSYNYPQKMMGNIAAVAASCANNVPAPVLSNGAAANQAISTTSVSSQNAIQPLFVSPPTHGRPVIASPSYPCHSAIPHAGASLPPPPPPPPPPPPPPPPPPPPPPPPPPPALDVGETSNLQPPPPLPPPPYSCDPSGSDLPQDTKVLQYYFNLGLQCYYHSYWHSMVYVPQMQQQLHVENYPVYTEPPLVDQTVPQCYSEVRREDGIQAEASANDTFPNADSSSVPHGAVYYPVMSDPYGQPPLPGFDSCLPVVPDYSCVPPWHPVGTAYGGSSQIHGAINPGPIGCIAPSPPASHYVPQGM
Outline: (§1)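 Average log2 ratios of fragment over vehicle were obtained by unpaired t-test from global-median-normalised Spectronaut label-free quantities. Proteins with ≥2 unique peptides were included. HEK293T lysate (495 µg per sample) was treated in triplicate with fragment at 200 µM or vehicle for 3 h, then with Biotin-Ahx-Ub-VS at 0.5 µM final for 1 h, and labelled DUBs were NeutrAvidin-enriched and run by diaPASEF LC-MS/MS.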

[2] = target: ATXN3 (UniProt P54252)
Outline: as §1

[3] = target: T2, BAP1 (UniProt Q92560)
T2 sequence (whole entry): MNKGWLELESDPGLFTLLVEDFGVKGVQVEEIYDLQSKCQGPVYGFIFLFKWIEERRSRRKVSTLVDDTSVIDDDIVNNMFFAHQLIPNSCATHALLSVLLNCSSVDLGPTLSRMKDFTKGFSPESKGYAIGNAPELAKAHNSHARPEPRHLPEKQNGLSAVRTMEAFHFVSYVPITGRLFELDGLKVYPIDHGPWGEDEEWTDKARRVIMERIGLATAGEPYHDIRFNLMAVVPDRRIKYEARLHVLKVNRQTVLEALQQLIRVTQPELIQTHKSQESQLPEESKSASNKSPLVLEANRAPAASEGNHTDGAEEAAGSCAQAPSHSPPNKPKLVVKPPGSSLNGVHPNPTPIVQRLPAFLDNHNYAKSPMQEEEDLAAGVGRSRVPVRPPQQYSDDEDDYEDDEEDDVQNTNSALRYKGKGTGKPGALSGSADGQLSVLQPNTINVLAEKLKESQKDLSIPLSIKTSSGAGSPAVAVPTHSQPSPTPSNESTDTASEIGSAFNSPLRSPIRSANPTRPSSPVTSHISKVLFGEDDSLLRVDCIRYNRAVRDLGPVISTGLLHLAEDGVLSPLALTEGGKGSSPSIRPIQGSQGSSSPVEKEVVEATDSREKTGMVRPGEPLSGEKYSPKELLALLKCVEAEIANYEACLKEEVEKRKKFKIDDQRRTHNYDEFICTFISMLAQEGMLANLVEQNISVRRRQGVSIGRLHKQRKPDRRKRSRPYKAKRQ
Outline: as §1

[4] = target: EIF3F (UniProt O00303)
Outline: as §1

[5] = target: EIF3H (UniProt O15372)
Outline: as §1

[6] = target: T3, FAM105A (UniProt Q9NUU6)
T3 sequence (whole entry): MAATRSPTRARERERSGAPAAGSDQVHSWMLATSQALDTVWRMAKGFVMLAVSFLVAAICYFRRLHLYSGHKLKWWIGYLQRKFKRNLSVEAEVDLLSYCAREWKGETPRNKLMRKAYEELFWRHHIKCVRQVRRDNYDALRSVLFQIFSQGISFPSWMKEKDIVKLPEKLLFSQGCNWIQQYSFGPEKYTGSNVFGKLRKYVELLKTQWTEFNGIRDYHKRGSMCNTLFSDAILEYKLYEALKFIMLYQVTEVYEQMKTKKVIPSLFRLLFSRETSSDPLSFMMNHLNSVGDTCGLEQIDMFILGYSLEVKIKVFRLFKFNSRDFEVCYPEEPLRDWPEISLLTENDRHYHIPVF
Outline: as §1

[7] = target: OTUB1 (UniProt Q96FW1)
Outline: as §1

[8] = target: T4, OTUD4 (UniProt Q01804)
T4 sequence (whole entry): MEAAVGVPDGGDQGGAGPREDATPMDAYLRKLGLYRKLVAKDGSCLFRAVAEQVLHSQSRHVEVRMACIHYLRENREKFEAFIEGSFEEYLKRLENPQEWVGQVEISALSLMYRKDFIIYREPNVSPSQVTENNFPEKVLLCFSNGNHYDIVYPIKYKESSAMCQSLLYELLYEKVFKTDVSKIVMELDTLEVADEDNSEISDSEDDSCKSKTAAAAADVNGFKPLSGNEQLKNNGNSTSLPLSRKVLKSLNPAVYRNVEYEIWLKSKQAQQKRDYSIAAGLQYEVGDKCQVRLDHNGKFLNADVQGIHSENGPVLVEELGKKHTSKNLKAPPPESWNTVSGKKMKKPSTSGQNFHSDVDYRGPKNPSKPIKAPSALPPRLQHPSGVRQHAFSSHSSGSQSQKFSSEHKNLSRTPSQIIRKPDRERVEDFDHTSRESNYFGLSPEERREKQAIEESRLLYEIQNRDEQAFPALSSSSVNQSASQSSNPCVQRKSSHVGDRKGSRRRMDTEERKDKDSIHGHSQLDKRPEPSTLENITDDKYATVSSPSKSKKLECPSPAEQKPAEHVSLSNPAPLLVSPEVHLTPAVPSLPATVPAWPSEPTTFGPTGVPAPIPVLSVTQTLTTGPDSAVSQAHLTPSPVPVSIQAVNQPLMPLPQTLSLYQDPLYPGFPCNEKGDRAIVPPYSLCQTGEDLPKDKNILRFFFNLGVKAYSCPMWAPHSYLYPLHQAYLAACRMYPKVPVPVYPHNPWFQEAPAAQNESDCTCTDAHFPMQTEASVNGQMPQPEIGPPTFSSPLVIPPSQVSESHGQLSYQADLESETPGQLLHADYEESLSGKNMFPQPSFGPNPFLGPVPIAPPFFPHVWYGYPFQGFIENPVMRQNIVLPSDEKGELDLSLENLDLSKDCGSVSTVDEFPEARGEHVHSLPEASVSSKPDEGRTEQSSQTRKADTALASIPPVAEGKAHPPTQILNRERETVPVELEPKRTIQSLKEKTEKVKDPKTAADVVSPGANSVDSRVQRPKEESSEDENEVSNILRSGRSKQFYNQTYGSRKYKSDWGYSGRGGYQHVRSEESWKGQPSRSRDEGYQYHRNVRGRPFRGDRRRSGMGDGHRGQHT
Outline: as §1

[9] = target: T5, OTUD5 (UniProt Q96G74)
T5 sequence (whole entry): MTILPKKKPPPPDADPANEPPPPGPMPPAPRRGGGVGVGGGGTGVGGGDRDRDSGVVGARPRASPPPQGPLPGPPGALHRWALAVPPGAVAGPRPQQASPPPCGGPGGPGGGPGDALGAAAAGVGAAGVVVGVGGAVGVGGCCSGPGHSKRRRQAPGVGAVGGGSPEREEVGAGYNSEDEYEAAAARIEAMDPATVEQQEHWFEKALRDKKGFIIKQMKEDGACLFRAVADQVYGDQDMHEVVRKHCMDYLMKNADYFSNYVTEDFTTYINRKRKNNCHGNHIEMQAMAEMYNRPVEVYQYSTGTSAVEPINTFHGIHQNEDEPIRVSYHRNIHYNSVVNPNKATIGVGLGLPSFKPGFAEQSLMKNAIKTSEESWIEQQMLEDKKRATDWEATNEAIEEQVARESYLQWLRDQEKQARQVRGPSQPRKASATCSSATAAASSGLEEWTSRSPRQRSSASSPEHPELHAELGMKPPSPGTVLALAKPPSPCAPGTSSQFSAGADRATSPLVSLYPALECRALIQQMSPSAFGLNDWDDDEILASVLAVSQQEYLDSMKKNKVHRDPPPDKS
Outline: as §1

Sequence of OTUB1 (Q96FW1 whole entry): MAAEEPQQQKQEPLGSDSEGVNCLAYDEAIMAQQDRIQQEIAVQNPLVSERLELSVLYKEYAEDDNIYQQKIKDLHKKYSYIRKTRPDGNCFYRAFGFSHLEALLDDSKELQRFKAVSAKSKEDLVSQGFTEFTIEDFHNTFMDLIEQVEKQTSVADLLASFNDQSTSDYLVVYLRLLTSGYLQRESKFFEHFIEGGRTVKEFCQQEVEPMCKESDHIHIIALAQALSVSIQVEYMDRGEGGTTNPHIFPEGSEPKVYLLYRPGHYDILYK
Sequence of EIF3F (O00303 whole entry): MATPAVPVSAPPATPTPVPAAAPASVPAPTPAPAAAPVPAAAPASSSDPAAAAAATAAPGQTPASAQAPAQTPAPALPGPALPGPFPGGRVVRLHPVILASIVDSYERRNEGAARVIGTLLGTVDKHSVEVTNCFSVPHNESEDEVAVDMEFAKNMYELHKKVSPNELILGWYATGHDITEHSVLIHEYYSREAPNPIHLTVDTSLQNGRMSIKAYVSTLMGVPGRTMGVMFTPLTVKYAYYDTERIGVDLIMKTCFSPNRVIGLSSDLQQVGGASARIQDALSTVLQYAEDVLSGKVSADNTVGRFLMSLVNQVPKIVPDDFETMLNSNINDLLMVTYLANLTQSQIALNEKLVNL
Sequence of EIF3H (O15372 whole entry): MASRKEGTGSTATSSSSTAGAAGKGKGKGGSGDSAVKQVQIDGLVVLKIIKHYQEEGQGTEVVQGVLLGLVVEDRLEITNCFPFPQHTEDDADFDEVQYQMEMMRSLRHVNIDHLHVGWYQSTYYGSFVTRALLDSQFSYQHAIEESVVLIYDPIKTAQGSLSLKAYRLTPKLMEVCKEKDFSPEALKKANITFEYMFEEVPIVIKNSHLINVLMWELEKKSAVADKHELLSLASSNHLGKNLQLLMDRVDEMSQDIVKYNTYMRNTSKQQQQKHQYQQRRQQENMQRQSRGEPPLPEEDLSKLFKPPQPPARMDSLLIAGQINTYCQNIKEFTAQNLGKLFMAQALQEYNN
Sequence of ATXN3 (P54252 whole entry): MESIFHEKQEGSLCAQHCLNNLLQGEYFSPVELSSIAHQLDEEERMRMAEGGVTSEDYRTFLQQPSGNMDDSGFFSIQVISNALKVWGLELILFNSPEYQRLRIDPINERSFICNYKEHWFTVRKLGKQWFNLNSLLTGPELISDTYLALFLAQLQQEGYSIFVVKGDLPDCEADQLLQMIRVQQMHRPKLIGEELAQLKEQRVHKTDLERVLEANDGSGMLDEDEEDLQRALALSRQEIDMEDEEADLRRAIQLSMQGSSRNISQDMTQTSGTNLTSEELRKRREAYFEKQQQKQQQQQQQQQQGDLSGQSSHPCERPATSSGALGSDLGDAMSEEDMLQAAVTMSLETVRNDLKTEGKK

COc1ccccc1C(C)NC(=O)CCl (centres undefined)
log2 ratio of Biotin-Ahx-Ub-VS probe labelling [1]: -0.0378
log2 ratio of Biotin-Ahx-Ub-VS probe labelling [2]: -0.0967
log2 ratio of Biotin-Ahx-Ub-VS probe labelling [3]: -2.35 (active)
log2 ratio of Biotin-Ahx-Ub-VS probe labelling [4]: -0.185
log2 ratio of Biotin-Ahx-Ub-VS probe labelling [5]: -0.0831
log2 ratio of Biotin-Ahx-Ub-VS probe labelling [6]: -0.0799
log2 ratio of Biotin-Ahx-Ub-VS probe labelling [7]: -0.298
log2 ratio of Biotin-Ahx-Ub-VS probe labelling [8]: -0.393
log2 ratio of Biotin-Ahx-Ub-VS probe labelling [9]: -0.514
